# Laboratory results reported in PMC7862700, “An all-to-all approach to the identification of sequence-specific readers for epigenetic DNA modifications on cytosine”.
# Legend:
# Assay in all cases: DAPPL (digital affinity profiling via proximity ligation, sequencing); 10 mM Tris-HCl pH 7.5, 50 mM NaCl, 1 mM DTT, 4% glycerol, room temperature, 30 min; GST-TFs on glutathione beads, 16-mer random dsDNA library, 0.1% formaldehyde crosslink after washing; high values mean tight binding
# FLI1 = target: T1, FLI1 (Homo sapiens, UniProt Q01543 1-452); conditions: protein: recombinant; tags: N-terminal GST; dsDNA, one strand shown
# T1 sequence: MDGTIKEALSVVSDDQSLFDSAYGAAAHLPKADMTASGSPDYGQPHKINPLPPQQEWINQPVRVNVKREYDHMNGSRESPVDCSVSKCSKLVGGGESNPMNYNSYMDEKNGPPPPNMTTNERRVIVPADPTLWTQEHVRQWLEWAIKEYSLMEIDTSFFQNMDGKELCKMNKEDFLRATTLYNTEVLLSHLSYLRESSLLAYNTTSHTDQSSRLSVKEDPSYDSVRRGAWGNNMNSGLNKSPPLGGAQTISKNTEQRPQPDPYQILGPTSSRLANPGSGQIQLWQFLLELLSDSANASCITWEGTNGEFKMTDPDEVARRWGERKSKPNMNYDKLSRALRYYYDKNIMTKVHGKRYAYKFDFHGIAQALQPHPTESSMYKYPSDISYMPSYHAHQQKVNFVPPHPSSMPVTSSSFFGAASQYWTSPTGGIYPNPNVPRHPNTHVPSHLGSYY
# Method in brief: (§1)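 Human transcription factors were made in yeast as GST fusions, captured on glutathione beads and barcoded with DNA. With a tag-only sample included, the pool was incubated with 200 nmole of a random double-stranded 16-mer DNA library in Tris/NaCl/DTT/glycerol buffer at room temperature for 30 min, then crosslinked with 0.1% formaldehyde after washing, ligated by proximity, amplified and sequenced. For binding signal, each hexamer's read frequency for a factor is divided by its frequency for the tag-only sample.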
# ELK1 = target: T2, ELK1 (Homo sapiens, UniProt P19419 1-428); conditions: protein: recombinant; tags: N-terminal GST; dsDNA, one strand shown
# T2 sequence: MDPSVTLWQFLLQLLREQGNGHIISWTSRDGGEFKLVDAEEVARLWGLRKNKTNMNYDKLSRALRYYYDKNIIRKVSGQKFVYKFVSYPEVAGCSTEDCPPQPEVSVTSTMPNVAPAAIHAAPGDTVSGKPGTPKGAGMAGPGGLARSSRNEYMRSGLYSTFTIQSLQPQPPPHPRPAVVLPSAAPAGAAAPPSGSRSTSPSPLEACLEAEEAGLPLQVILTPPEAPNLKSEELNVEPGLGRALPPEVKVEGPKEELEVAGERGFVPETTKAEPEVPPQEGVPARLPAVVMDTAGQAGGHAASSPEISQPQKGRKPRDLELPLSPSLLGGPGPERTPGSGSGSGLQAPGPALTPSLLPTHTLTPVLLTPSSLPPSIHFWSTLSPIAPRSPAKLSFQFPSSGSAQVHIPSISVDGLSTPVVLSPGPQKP
# Method in brief: as §1
# GABPA = target: T3, GABPA (Homo sapiens, UniProt Q06546 1-454); conditions: protein: recombinant; tags: N-terminal GST; dsDNA, one strand shown
# T3 sequence: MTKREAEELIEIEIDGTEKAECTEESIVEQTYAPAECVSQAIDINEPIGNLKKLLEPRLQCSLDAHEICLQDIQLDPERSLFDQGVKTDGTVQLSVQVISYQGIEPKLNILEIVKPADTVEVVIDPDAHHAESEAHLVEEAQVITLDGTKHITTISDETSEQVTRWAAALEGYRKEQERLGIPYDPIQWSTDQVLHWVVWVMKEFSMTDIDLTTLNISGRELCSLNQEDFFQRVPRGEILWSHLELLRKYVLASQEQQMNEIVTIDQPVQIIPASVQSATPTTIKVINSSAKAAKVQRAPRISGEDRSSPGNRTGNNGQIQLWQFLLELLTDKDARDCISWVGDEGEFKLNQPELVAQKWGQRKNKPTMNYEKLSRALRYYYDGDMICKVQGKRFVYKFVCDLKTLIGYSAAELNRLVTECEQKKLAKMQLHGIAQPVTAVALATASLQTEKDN
# Method in brief: as §1
# ERG = target: T4, ERG (Homo sapiens, UniProt P11308 1-479); conditions: protein: recombinant; tags: N-terminal GST; dsDNA, one strand shown
# T4 sequence: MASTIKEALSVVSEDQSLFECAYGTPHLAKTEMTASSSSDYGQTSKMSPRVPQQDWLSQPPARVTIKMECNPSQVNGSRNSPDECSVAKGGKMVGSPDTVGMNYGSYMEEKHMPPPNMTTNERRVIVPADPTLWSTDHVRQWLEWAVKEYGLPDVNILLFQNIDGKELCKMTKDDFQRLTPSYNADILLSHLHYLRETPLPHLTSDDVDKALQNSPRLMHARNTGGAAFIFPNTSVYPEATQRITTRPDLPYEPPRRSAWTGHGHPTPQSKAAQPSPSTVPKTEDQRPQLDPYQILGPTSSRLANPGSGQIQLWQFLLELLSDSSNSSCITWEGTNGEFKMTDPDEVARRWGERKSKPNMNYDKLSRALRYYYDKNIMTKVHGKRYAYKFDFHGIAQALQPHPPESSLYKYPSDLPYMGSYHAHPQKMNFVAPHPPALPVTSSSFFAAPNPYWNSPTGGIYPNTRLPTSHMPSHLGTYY
# Method in brief: as §1
# ELF1 = ELF1 (Homo sapiens, UniProt P32519 1-619); conditions: protein: recombinant; tags: N-terminal GST; dsDNA, one strand shown
# Chain of ELF1 (P32519 whole entry): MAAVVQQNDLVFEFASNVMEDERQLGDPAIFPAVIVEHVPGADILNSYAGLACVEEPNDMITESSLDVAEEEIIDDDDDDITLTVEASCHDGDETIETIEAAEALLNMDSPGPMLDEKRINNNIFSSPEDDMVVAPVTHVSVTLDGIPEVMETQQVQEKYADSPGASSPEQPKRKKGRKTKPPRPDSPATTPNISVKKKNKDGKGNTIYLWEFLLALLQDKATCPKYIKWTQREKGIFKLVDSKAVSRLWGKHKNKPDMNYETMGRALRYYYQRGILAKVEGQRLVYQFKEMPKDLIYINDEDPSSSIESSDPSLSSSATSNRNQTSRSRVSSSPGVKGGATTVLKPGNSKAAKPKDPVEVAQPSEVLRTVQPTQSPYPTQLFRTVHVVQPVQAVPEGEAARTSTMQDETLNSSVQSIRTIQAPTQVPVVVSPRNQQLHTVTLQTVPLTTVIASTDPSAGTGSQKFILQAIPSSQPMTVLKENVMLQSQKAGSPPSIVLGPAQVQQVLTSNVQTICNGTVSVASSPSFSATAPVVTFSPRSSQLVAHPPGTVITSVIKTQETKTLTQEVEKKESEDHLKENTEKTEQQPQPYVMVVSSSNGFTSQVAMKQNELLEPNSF
# Method in brief: as §1
# EHF = target: T5, EHF (Homo sapiens, UniProt Q9NZC4 1-300); conditions: protein: recombinant; tags: N-terminal GST; dsDNA, one strand shown
# T5 sequence: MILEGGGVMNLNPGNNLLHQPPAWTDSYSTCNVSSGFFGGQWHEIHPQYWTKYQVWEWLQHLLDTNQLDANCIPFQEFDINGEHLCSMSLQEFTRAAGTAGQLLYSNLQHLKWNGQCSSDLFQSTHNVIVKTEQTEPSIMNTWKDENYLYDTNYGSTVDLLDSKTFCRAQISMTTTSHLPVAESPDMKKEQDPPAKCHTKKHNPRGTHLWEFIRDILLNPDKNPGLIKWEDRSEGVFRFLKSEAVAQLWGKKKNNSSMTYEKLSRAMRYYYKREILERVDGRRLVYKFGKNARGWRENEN
# Method in brief: as §1
# SPI1 = SPI1 (Homo sapiens, UniProt P17947 1-270); conditions: protein: recombinant; tags: N-terminal GST; dsDNA, one strand shown
# Method in brief: as §1
# SPIB = SPIB (Homo sapiens, UniProt Q01892 1-262); conditions: protein: recombinant; tags: N-terminal GST; dsDNA, one strand shown
# Chain of SPIB (Q01892 whole entry): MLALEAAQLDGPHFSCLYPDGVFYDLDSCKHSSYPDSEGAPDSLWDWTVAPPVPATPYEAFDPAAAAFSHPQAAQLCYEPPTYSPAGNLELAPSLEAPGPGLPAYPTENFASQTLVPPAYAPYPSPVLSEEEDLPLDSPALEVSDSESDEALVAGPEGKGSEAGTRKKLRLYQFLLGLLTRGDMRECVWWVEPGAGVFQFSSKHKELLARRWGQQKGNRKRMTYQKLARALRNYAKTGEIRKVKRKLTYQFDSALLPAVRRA
# Method in brief: as §1
# ELK3 = target: T6, ELK3 (Homo sapiens, UniProt P41970 1-407); conditions: protein: recombinant; tags: N-terminal GST; dsDNA, one strand shown
# T6 sequence: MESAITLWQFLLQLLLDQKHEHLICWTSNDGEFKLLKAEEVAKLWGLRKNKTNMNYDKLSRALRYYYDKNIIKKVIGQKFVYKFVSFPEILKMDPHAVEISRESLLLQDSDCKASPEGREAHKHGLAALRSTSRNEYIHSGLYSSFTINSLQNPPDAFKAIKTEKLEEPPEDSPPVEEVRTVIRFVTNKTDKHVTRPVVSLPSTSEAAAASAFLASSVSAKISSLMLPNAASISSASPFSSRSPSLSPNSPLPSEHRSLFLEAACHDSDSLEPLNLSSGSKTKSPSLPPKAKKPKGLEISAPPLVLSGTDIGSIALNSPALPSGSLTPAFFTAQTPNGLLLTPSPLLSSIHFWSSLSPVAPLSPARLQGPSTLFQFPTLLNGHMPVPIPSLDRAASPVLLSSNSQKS
# Method in brief: as §1
# FEV = target: T7, FEV (Homo sapiens, UniProt Q99581 1-238); conditions: protein: recombinant; tags: N-terminal GST; dsDNA, one strand shown
# T7 sequence: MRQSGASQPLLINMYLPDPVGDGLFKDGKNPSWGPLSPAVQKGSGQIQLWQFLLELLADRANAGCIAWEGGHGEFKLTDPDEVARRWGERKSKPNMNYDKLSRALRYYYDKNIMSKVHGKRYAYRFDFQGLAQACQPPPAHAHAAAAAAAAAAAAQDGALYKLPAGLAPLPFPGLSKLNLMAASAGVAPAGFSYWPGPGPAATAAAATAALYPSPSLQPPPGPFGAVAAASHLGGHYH
# Method in brief: as §1
# ETV5 = ETV5 (Homo sapiens, UniProt P41161 1-510); conditions: protein: recombinant; tags: N-terminal GST; dsDNA, one strand shown
# Chain of ETV5 (P41161 whole entry): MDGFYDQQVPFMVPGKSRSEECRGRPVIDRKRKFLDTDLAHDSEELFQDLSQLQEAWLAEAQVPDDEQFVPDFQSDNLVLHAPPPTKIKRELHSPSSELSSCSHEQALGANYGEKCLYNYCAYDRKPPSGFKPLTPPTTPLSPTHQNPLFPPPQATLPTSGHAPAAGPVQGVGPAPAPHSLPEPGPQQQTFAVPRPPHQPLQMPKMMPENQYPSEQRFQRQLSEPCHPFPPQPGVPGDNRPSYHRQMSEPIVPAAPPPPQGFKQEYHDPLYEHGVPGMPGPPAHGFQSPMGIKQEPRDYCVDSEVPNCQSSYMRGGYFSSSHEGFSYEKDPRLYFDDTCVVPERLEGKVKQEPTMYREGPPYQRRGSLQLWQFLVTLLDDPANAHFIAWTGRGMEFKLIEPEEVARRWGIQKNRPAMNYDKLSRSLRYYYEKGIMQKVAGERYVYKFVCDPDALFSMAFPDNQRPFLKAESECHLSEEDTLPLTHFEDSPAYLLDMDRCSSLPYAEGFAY
# Method in brief: as §1
# HSF1 = HSF1 (Homo sapiens, UniProt Q00613 1-529); conditions: protein: recombinant; tags: N-terminal GST; chain copies: 3; dsDNA, one strand shown
# Chain of HSF1 (Q00613 whole entry): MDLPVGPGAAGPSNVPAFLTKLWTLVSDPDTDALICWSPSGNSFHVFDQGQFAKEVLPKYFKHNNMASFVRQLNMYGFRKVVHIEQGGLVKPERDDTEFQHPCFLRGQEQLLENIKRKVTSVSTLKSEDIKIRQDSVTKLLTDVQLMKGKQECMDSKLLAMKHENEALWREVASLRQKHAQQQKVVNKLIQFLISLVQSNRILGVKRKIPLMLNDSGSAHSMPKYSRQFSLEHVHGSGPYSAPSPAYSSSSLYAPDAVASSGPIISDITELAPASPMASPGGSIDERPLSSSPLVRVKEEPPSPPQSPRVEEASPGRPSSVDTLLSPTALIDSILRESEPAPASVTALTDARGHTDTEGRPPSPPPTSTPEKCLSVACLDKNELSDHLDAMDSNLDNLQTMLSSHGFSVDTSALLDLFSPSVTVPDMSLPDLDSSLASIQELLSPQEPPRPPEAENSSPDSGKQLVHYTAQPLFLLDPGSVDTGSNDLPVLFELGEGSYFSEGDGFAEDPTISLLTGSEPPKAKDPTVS
# Method in brief: as §1
# SPIC = target: T8, SPIC (Homo sapiens, UniProt Q8N5J4 1-248); conditions: protein: recombinant; tags: N-terminal GST; dsDNA, one strand shown
# T8 sequence: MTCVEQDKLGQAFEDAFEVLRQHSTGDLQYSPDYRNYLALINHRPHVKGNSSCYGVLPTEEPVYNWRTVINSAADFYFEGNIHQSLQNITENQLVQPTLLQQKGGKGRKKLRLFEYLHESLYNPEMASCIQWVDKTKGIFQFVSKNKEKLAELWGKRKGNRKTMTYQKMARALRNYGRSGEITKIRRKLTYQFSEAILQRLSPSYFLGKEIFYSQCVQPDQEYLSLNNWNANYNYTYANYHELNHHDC
# Method in brief: as §1
# ELF4 = ELF4 (Homo sapiens, UniProt Q99607 1-663); conditions: protein: recombinant; tags: N-terminal GST; dsDNA, one strand shown
# Chain of ELF4 (Q99607 whole entry): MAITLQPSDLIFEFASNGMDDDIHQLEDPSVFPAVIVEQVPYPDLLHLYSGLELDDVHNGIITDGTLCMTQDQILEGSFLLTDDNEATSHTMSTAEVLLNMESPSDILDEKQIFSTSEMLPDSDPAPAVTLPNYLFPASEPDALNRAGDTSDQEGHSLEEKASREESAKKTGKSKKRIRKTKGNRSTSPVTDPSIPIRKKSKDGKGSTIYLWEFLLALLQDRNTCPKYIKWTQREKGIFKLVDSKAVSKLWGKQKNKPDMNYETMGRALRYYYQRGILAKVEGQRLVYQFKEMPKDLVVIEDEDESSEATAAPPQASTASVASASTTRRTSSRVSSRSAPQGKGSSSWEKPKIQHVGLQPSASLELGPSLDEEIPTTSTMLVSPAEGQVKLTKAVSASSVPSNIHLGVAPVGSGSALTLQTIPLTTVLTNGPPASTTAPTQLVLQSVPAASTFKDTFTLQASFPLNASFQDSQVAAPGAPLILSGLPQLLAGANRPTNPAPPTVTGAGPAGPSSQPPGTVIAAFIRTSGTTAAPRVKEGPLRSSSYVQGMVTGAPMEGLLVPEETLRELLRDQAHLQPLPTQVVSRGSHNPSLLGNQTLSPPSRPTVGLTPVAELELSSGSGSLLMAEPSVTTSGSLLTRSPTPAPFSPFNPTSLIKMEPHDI
# Method in brief: as §1
# ELK4 = target: T9, ELK4 (Homo sapiens, UniProt P28324-2 1-405); conditions: protein: recombinant; tags: N-terminal GST; dsDNA, one strand shown
# T9 sequence: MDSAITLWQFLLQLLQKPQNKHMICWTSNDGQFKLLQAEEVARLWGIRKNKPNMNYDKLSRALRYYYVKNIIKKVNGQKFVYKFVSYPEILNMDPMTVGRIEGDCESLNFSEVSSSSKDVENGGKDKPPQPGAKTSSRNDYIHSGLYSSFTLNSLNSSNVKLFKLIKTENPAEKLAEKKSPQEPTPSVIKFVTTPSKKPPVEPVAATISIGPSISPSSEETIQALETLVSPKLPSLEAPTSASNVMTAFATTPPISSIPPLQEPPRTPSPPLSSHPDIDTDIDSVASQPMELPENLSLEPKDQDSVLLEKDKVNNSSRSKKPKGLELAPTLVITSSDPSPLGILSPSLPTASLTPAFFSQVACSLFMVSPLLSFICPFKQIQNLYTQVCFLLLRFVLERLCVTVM
# Method in brief: as §1
# ETV2 = target: T10, ETV2 (Homo sapiens, UniProt O00321 1-342); conditions: protein: recombinant; tags: N-terminal GST; dsDNA, one strand shown
# T10 sequence: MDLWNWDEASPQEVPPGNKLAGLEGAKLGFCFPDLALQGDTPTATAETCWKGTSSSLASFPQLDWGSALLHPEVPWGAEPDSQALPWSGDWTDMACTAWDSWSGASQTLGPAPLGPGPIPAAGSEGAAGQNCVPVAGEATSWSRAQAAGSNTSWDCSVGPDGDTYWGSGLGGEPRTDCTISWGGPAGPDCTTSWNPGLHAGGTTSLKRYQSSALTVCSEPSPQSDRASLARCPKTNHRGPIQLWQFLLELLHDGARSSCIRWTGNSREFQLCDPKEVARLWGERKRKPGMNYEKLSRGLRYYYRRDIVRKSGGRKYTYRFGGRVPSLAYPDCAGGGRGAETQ
# Method in brief: as §1
# ELF3 = target: T11, ELF3 (Homo sapiens, UniProt P78545 1-371); conditions: protein: recombinant; tags: N-terminal GST; dsDNA, one strand shown
# T11 sequence: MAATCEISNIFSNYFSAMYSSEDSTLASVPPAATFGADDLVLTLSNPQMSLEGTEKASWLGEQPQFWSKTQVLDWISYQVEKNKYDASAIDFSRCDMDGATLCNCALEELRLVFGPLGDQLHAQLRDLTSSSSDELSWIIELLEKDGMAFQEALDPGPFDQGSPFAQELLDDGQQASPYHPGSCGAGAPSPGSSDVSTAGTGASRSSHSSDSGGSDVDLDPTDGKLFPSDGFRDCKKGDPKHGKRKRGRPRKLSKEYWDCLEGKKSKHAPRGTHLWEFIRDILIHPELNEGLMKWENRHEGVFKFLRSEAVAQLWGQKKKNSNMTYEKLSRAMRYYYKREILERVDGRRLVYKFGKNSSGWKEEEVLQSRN
# Method in brief: as §1
# CRX = CRX (Homo sapiens, UniProt O43186 1-299); conditions: protein: recombinant; tags: N-terminal GST; dsDNA, one strand shown
# Chain of CRX (O43186 whole entry): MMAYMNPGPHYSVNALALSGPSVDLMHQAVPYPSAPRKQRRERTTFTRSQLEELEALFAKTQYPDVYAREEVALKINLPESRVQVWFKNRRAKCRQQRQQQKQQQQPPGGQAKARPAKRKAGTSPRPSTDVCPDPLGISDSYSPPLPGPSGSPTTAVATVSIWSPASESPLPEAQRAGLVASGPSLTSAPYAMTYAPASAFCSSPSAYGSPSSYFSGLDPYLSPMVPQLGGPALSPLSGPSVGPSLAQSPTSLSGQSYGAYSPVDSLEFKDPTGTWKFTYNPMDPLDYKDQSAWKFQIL
# Method in brief: as §1
# ETV1 = ETV1 (Homo sapiens, UniProt P50549 1-477); conditions: protein: recombinant; tags: N-terminal GST; dsDNA, one strand shown
# Chain of ETV1 (P50549 whole entry): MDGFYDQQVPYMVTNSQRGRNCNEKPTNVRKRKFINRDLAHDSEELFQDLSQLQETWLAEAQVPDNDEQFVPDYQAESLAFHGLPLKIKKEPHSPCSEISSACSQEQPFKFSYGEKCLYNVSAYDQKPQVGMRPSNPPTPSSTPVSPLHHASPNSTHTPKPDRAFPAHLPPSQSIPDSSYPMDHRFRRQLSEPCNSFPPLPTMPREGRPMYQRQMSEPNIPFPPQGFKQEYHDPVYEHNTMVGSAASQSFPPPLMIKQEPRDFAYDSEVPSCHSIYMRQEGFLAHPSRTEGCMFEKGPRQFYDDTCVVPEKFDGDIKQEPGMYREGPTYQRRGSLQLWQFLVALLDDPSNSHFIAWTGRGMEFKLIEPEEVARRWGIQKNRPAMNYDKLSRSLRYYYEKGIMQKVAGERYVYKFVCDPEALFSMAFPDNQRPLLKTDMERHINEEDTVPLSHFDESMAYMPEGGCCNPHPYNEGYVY
# Method in brief: as §1
sequence,measurement,setting,value
CCCTAA,binding signal,FLI1,"1.16 fold enrichment (6-mer frequency, TF over GST control)"
same,binding signal,ELK1,"1.19 fold enrichment (6-mer frequency, TF over GST control)"
same,binding signal,GABPA,"1.15 fold enrichment (6-mer frequency, TF over GST control)"
same,binding signal,ERG,"1.17 fold enrichment (6-mer frequency, TF over GST control)"
same,binding signal,ELF1,"1.25 fold enrichment (6-mer frequency, TF over GST control)"
same,binding signal,EHF,"1.24 fold enrichment (6-mer frequency, TF over GST control)"
same,binding signal,SPI1,"1.2 fold enrichment (6-mer frequency, TF over GST control)"
same,binding signal,SPIB,"1.29 fold enrichment (6-mer frequency, TF over GST control)"
same,binding signal,ELK3,"1.28 fold enrichment (6-mer frequency, TF over GST control)"
same,binding signal,FEV,"1.18 fold enrichment (6-mer frequency, TF over GST control)"
same,binding signal,ETV5,"1.28 fold enrichment (6-mer frequency, TF over GST control)"
same,binding signal,HSF1,"1.29 fold enrichment (6-mer frequency, TF over GST control)"
same,binding signal,SPIC,"1.24 fold enrichment (6-mer frequency, TF over GST control)"
same,binding signal,ELF4,"1.28 fold enrichment (6-mer frequency, TF over GST control)"
same,binding signal,ELK4,"1.28 fold enrichment (6-mer frequency, TF over GST control)"
same,binding signal,ETV2,"1.23 fold enrichment (6-mer frequency, TF over GST control)"
same,binding signal,ELF3,"1.25 fold enrichment (6-mer frequency, TF over GST control)"
same,binding signal,CRX,"1.71 fold enrichment (6-mer frequency, TF over GST control)"
same,binding signal,ETV1,"1.23 fold enrichment (6-mer frequency, TF over GST control)"
